# In the supplement of paper PMC8728848:
# This excerpt belongs to a sample that is enriched for the strongest signals.
# B1: NKp30 (Homo sapiens), O14931 (protein)
# chain: MAWMLLLILIMVHPGSCALWVSQPPEIRTLEGSSAFLPCSFNASQGRLAIGSVTWFRDEVVPGKEVRNGTPERFGRLAPLASSRFLHDHQAELHIRDVRGHDASIYVCRVEVLGLGVGTGNGTRLVVRKEHPQLGAGTHADPEAPEAEGAPSVFLFPPKPKDTLMISRTPEVTCVVVDVSHEDPEVKFNWYVDGVEVHNAKTPREEQYNSTYRVVSVLTVLHQDWLNGKEYKCKVSNKALPAPIEKTISKAKGQPREPQVYTLPPSRDELTKNQVSLTCLVKGFYPSDIAVEWESNGQPENNYKTTPPVLDSDGSFFLYSKLTVDKSRWQQGNVFSCSVMHEALHNHYTQKSLSLSPGK
# Columns and labels:
# Test in all cases: glycan array binding signal (z-score within array); higher = stronger binding
# Details in all cases: glycan notation: IUPAC condensed, linker removed
# [1] = molecular target: Fuc(a1-2)Gal(b1-4)Glc
# How it was run: (§1)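 From the Consortium for Functional Glycomics database, 3228 arrays were curated, keeping only those whose protein sequence was available. Binding is given as a within-array Z-score averaged across arrays sharing a protein sequence and across linkers. Negative Z-scores can be read as non-binding.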
# [2] = molecular target: Fuc(a1-2)Gal(b1-4)[Fuc(a1-3)]GlcNAc
# How it was run: as §1
# [3] = molecular target: Fuc(a1-2)[Gal(a1-3)]Gal
# How it was run: as §1
# [4] = molecular target: Fuc(a1-2)[GalNAc(a1-3)]Gal(b1-4)[Fuc(a1-3)]GlcNAc
# How it was run: as §1
# [5] = molecular target: Fuc(a1-2)[GalNAc(a1-4)]Gal(b1-4)GlcNAc
# How it was run: as §1
# [6] = molecular target: Fuc(a1-3)GlcNAc
# How it was run: as §1
# [7] = molecular target: Gal(a1-2)Gal
# How it was run: as §1
# [8] = molecular target: Gal(a1-3)Gal
# How it was run: as §1
# [9] = molecular target: Gal(a1-3)Gal(b1-4)Glc
# How it was run: as §1
# [10] = molecular target: Gal(a1-6)Glc
# How it was run: as §1
# [11] = molecular target: Gal(b1-3)GalNAc(b1-4)[Neu5Ac(a2-3)]Gal(b1-4)Glc
# How it was run: as §1
# [12] = molecular target: Gal(b1-3)[Neu5Ac(b2-6)]GalNAc
# How it was run: as §1
# [13] = molecular target: Gal(b1-4)GalNAc(a1-3)[Fuc(a1-2)]Gal(b1-4)GlcNAc
# How it was run: as §1
# [14] = molecular target: Gal(b1-4)GlcNAc(b1-3)Gal(b1-4)GlcNAc(b1-3)Gal(b1-4)GlcNAc
# How it was run: as §1
# [15] = molecular target: Gal(b1-4)GlcNAc(b1-3)[Gal(b1-4)GlcNAc(b1-6)]Gal(b1-4)GlcNAc
# How it was run: as §1
# [16] = molecular target: Gal3S(b1-3)GalNAc
# How it was run: as §1
# [17] = molecular target: Gal3S(b1-4)Glc
# How it was run: as §1
# [18] = molecular target: Gal3S(b1-4)GlcNAc6S
# How it was run: as §1
# [19] = molecular target: GalNAc(b1-3)GalNAc
# How it was run: as §1
# [20] = molecular target: Glc(a1-4)Glc
# How it was run: as §1
# [21] = molecular target: GlcNAc(b1-3)Man
# How it was run: as §1
# [22] = molecular target: GlcNAc(b1-4)GlcNAc
# How it was run: as §1
# [23] = molecular target: Kdn(a2-3)Gal(b1-4)GlcNAc
# How it was run: as §1
# [24] = molecular target: Man(a1-2)Man(a1-6)[Man(a1-3)]Man(a1-6)[Man(a1-2)Man(a1-2)Man(a1-3)]Man
# How it was run: as §1
# [25] = molecular target: Man(a1-2)Man(a1-6)[Man(a1-3)]Man(a1-6)[Man(a1-2)Man(a1-2)Man(a1-3)]Man(b1-4)GlcNAc(b1-4)GlcNAc
# How it was run: as §1
# [26] = molecular target: Neu5Ac(a2-3)Gal(b1-4)[Fuc(a1-3)]GlcNAc(b1-3)Gal(b1-4)[Fuc(a1-3)]GlcNAc(b1-3)Gal(b1-4)[Fuc(a1-3)]GlcNAc
# How it was run: as §1
# [27] = molecular target: Neu5Ac(a2-6)Gal(b1-4)GlcNAc(b1-3)Gal(b1-4)[Fuc(a1-3)]GlcNAc(b1-3)Gal(b1-4)[Fuc(a1-3)]GlcNAc
# How it was run: as §1
# [28] = molecular target: Neu5Ac(a2-8)Neu5Ac(a2-8)Neu5Ac(a2-3)[GalNAc(b1-4)]Gal(b1-4)Glc
# How it was run: as §1
# [29] = molecular target: Neu5Ac9Ac(a2-6)Gal(b1-4)GlcNAc
# How it was run: as §1
binder,measurement,setting,value
B1,glycan array binding signal (z-score),[1],-0.091
same,glycan array binding signal (z-score),[2],0.195
same,glycan array binding signal (z-score),[3],0.375
same,glycan array binding signal (z-score),[4],0.416
same,glycan array binding signal (z-score),[5],-0.379
same,glycan array binding signal (z-score),[6],13.9
same,glycan array binding signal (z-score),[7],1.41
same,glycan array binding signal (z-score),[8],1.89
same,glycan array binding signal (z-score),[9],2.48
same,glycan array binding signal (z-score),[10],6.49
same,glycan array binding signal (z-score),[11],-0.671
same,glycan array binding signal (z-score),[12],-0.317
same,glycan array binding signal (z-score),[13],0.071
same,glycan array binding signal (z-score),[14],-0.44
same,glycan array binding signal (z-score),[15],0.041
same,glycan array binding signal (z-score),[16],-0.265
same,glycan array binding signal (z-score),[17],-0.02
same,glycan array binding signal (z-score),[18],-0.253
same,glycan array binding signal (z-score),[19],1.68
same,glycan array binding signal (z-score),[20],0.053
same,glycan array binding signal (z-score),[21],-0.416
same,glycan array binding signal (z-score),[22],0.115
same,glycan array binding signal (z-score),[23],-0.251
same,glycan array binding signal (z-score),[24],-0.314
same,glycan array binding signal (z-score),[25],-0.41
same,glycan array binding signal (z-score),[26],-0.204
same,glycan array binding signal (z-score),[27],-0.38
same,glycan array binding signal (z-score),[28],-0.221
same,glycan array binding signal (z-score),[29],0.048
